For orientation: inhibition means the relative decrease from the control value, in per cent.

Among all 360,000 compounds or so, about 6,200 (1.7%) were called active.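 The calls were made as follows: active = inhibition of at least 50% at 20 µM; inactive = the rest.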 This excerpt belongs to a sample that is enriched for actives.

This assay in a line: inhibition of PEG-3 promoter activity – cell-based, HeLa, luciferase luminescence, primary screen (AID 588405). Particulars: HeLa PEG-Prom luciferase reporter, overnight, at 20 µM, active compounds read high. For orientation: Reporter assays use an easily measured gene product as a stand-in for the process of interest.
Regarding `CC(Sc1nnc(C2CC2)n1C1CC1)C(=O)Nc1ccc(C(N)=O)cc1` (configuration not stated), the inhibition is 0.86% (inactive).

With `COc1ccc(-c2nc3ccc(Br)cn3c2Cc2ccc(C)cc2)cc1OC`, the inhibition was -58.2% (inactive).

On to `CCOC(=O)/C(=C\c1ccc([N+](=O)[O-])cc1)C(=O)c1cc(C(C)=O)c(Nc2ccccc2)s1`, for which the inhibition is 106% (active).

As to `CCOc1c(Nc2cccc(Cl)c2)c(=O)c1=O`, the inhibition was 19% (inactive).

For `Cc1ccc(-c2cnc(C(O)c3cc(Cl)cc(Cl)c3)[nH]2)cc1` (configuration not stated), the inhibition was 37.2% (inactive).

On to `COc1ccccc1OCC(=O)OCn1c(SC)nnc(C)c1=O`, for which the inhibition was 14.2% (inactive).

Regarding `Cc1nn(Cc2ccccc2Cl)c(C)c1NC(=O)Cn1nc([N+](=O)[O-])c(Cl)c1C`, the inhibition was -1.84% (inactive).

Take `CC(C)c1ccc(CC(=O)N2CCC2(C)C(=O)NS(=O)(=O)c2ccc(C(C)(C)C)cc2)cc1` (configuration not stated): the inhibition was 11.3% (inactive).

On to `CCCN1CCn2c3c(c4cc(Br)ccc42)CCCC31` (configuration not stated), for which the inhibition was -52.1% (inactive).

With `CC(=O)N1CCN(S(=O)(=O)c2ccc(C)c([N+](=O)[O-])c2)C1C(C)C` (configuration not stated), the inhibition was 9.74% (inactive).

Turning to `CN(C)CCNC(=O)c1cccc(-c2cnc3c(NC=O)cc(-c4cccc(C(F)(F)F)c4)cn23)c1`, the inhibition is 98.7% (active).

For the compound `CSc1nc(N)c(C#N)c(-c2ccccc2Cl)c1C#N`, the inhibition was 53.6% (active).

With `COc1cc(/C=C2/C(=O)ON=C2C)ccc1OCc1cccc(F)c1`, the inhibition was 45.1% (inactive).

As for `O=C(COc1ccc2ccccc2c1)N1CCN(C(=O)c2cccs2)CC1`, the inhibition is 3.04% (inactive).

Take `CC1(C(=O)Nc2ccc3c(c2)OCCO3)CCN1C(=O)Cc1cc(F)ccc1F` (configuration not stated): the inhibition was 2.13% (inactive).

As to `Cc1[nH]c(=O)c(C(=O)/C=C/c2ccccc2)c2c1CCCC2`, the inhibition was 102% (active).

Consider `CC(C)CN(C(=O)COC(=O)c1ccc(Cl)c(N)c1)c1c(N)n(Cc2ccccc2)c(=O)[nH]c1=O`, for which the inhibition was -4.65% (inactive).

In the case of `Cc1ccc(-c2nc3ccccc3[nH]2)cc1NC(=O)c1sc2ccccc2c1Cl`, the inhibition is 50.7% (active).

For `Clc1ccc(-c2cc(-c3ccccn3)on2)c(Cl)c1`, the inhibition was -90.8% (inactive).

For the compound `Cc1ccc(F)c(S(=O)(=O)NC(=O)C2(C)CCN2C(=O)CCc2cccs2)c1` (configuration not stated), the inhibition was -1.22% (inactive).

Regarding `CC(=O)C12CC(C)=C(C)CC1CC1C3CCC4=CC(=O)CCC4(C)C3CCC12C` (configuration not stated), the inhibition was 14% (inactive).

Take `COc1ccc(S(=O)(=O)NC(=O)C2(C)CCN2C(=O)c2ccccc2CCc2ccccc2)cc1` (configuration not stated): the inhibition is -1.34% (inactive).

For the compound `COc1cc(CN2CCNC(=O)C2CC(=O)NCCc2ncccc2C)cc(OC)c1` (configuration not stated), the inhibition is -16.1% (inactive).

Regarding `COCCNc1nc(NCc2ccc(NC(C)=O)cc2)c2sccc2n1`, the inhibition is 20.4% (inactive).

On to `CCOC(=O)c1c(-c2ccccc2)oc2cc(Br)c(O)c(C=O)c12`, for which the inhibition is 69.1% (active).

`Cc1ccc(COc2ccc(C(=O)NN)cc2)cc1`: the inhibition was -58.5% (inactive).

In the case of `Cc1ccc(S(=O)(=O)CCC(=O)Nc2nnc(CC(C)C)s2)cc1`, the inhibition was 10.6% (inactive).

Consider `CCOC(=O)C1CCCN(C(=O)c2cccc3ccccc23)CC1` (configuration not stated), for which the inhibition was 10.3% (inactive).

As to `CC(=O)Oc1ccc(Cn2c(C)c(C(=O)NCc3ccc(C#N)cc3)sc2=O)cc1`, the inhibition is 9.61% (inactive).

For the compound `NC(=O)CSc1nnc(NC(=O)c2ccc(Br)o2)s1`, the inhibition was -5.94% (inactive).

With `O=C1CCN(Cc2ccccc2)CCN1[C@H](CSc1ccccc1)c1ccccc1`, the inhibition is -23.1% (inactive).

In the case of `CC1(C(=O)NS(=O)(=O)c2ccccc2Cl)CCN1C(=O)c1cccc(F)c1` (configuration not stated), the inhibition is -6.7% (inactive).

`O=C(NC(c1ccc(Cl)cc1)c1cnccn1)C1CCN(Cc2ccc(Cl)cc2)CC1` (configuration not stated): the inhibition is 6.83% (inactive).

For `CC1CN(S(=O)(=O)c2ccc(C(=O)Nc3sccc3C(N)=O)cc2)CC(C)O1` (configuration not stated), the inhibition was 32.5% (inactive).

In the case of `CC1(C(=O)NS(=O)(=O)c2ccccc2)CCN1C(=O)Cc1ccc(-c2ccccc2)cc1` (configuration not stated), the inhibition is -4.22% (inactive).

Turning to `COc1cccc(NC(=O)Nc2ccc(F)cc2)c1`, the inhibition was -212% (inactive).

As to `COC(=O)Cc1[nH]n(-c2nc3ccccc3s2)c(=O)c1C(C)=Nc1ccc(OC)cc1`, the inhibition was 89.1% (active).

As for `Nc1nc(NC(=O)/C=C/c2ccccc2)nn1-c1ccccc1`, the inhibition was -6.78% (inactive).

Regarding `CC(CC(=O)O)C(=O)c1ccc(Cl)c([N+](=O)[O-])c1` (configuration not stated), the inhibition is 1.7% (inactive).

Consider `CCCS(=O)(=O)NC(=O)C1(C)CCCN(C(=O)c2cc(C)on2)C1` (configuration not stated), for which the inhibition was 9.06% (inactive).

`CC(C)CN(C(=O)COC(=O)c1ccc2ccccc2c1)c1c(N)n(Cc2ccccc2)c(=O)[nH]c1=O`: the inhibition was 86.1% (active).

For the compound `O=C1c2ccccc2C(c2nc3ccccc3[nH]2)N1c1ccccc1` (configuration not stated), the inhibition was 2.93% (inactive).

With `Cc1nnc(NC(=O)C(c2ccccc2)c2ccccc2)s1`, the inhibition was -0.94% (inactive).

Turning to `CN(C)c1ccc(Nc2c3c4c(cccc4n(C)c2=O)C(=O)c2ccccc2-3)cc1`, the inhibition is 54.9% (active).

On to `C=C1C2C[C@H](O)C(C)(C)[C@@]2(O)[C@H](O)C[C@]23C[C@@](C)(O)[C@H](CC[C@H]12)[C@H]3O` (some centres not stated), for which the inhibition was 98.4% (active).

For `CCOC(=O)C1=C(C)N(C[C@@H]2CC[C@@H](Cc3ccc(-c4ccccc4)cc3)O2)C(=O)NC1c1ccc([N+](=O)[O-])cc1` (some centres not stated), the inhibition is 15.2% (inactive).

As to `CCCC/C=C/c1cccc2nncn12`, the inhibition is 2.91% (inactive).

For the compound `Cc1cc(C)cc(C(=O)NCCN2CCOCC2)c1`, the inhibition was 3.53% (inactive).

As to `CCS(=O)(=O)N1CCC(C(=O)N2CCN(c3ccccc3)CC2)CC1`, the inhibition was -2.59% (inactive).

Consider `CCCc1cc(=O)[nH]c(SCC(=O)N2C(C)CCCC2C)n1` (configuration not stated), for which the inhibition is 0.43% (inactive).

Regarding `Cc1cc(C(=O)COC(=O)CNC(=O)c2ccc(F)cc2)c(C)n1Cc1ccco1`, the inhibition is -257% (inactive).

For the compound `CCOC(=O)CCCNC(=O)CN1C(=O)NC(CCc2ccccc2)C1=O` (configuration not stated), the inhibition was 1.97% (inactive).
